# In the supplement of paper PMC8728848:
# The entries come from a sample that favours the strongest signals as a whole.
# B1: CRT-1 (Homo sapiens), P27797 (protein)
# chain: MLLSVPLLLGLLGLAVAEPAVYFKEQFLDGDGWTSRWIESKHKSDFGKFVLSSGKFYGDEEKDKGLQTSQDARFYALSASFEPFSNKGQTLVVQFTVKHEQNIDCGGGYVKLFPNSLDQTDMHGDSEYNIMFGPDICGPGTKKVHVIFNYKGKNVLINKDIRCKDDEFTHLYTLIVRPDNTYEVKIDNSQVESGSLEDDWDFLPPKKIKDPDASKPEDWDERAKIDDPTDSKPEDWDKPEHIPDPDAKKPEDWDEEMDGEWEPPVIQNPEYKGEWKPRQIDNPDYKGTWIHPEIDNPEYSPDPSIYAYDNFGVLGLDLWQVKSGTIFDNFLITNDEAYAEEFGNETWGVTKAAEKQMKDKQDEEQRLKEEEEDKKRKEEEEAEDKEDDEDKDEDEEDEEDKEEDEEEDVPGQAKDEL
# Columns and labels:
# Test in all cases: glycan array binding signal (z-score within array); higher = stronger binding
# Settings in all cases: glycan notation: IUPAC condensed, linker removed
# [1] = biological target: Fuc(a1-2)Gal(b1-4)Fuc(a1-3)]GlcNAc(b1-2)Man(a1-3)[Fuc(a1-2)Gal(b1-4)[Fuc(a1-3)]GlcNAc(b1-2)Man(a1-6)]Man(b1-4)GlcNAc(b1-4)GlcNAc
# Summary of the method: (§1)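 The binding signal is a Z-score computed within each array. Data were drawn from 3228 arrays in the Consortium for Functional Glycomics database, restricted to those with a known protein sequence. Scores were averaged over arrays of the same protein sequence at different concentrations or buffers, and over linkers, and negative values can be taken as non-binding.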
# [2] = biological target: Fuc(a1-2)Gal(b1-4)GlcNAc(b1-3)[Fuc(a1-3)[Gal(b1-4)]GlcNAc(b1-6)]Gal(b1-4)Glc
# Summary of the method: as §1
# [3] = biological target: Fuc(a1-2)Gal(b1-4)[Fuc(a1-3)]GlcNAc(b1-2)Man(a1-3)[Fuc(a1-2)Gal(b1-4)[Fuc(a1-3)]GlcNAc(b1-2)Man(a1-6)]Man(b1-4)GlcNAc(b1-4)GlcNAc
# Summary of the method: as §1
# [4] = biological target: Fuc(a1-2)Gal6S(b1-3)GlcNAc6S
# Summary of the method: as §1
# [5] = biological target: Fuc(a1-2)[Gal(a1-3)]Gal(b1-3)GlcNAc(b1-3)GalNAc
# Summary of the method: as §1
# [6] = biological target: Fuc(a1-2)[Gal(a1-3)]Gal(b1-4)[Fuc(a1-3)]Glc
# Summary of the method: as §1
# [7] = biological target: Fuc(a1-2)[GalNAc(a1-3)]Gal(b1-4)GlcNAc
# Summary of the method: as §1
# [8] = biological target: Fuc(a1-2)[GalNAc(a1-3)]Gal(b1-4)GlcNAc(b1-2)Man(a1-3)[Fuc(a1-2)[GalNAc(a1-3)]Gal(b1-4)GlcNAc(b1-2)Man(a1-6)]Man(b1-4)GlcNAc(b1-4)GlcNAc
# Summary of the method: as §1
# Fuc(a1-3)GlcNAc = biological target: Fuc(a1-3)GlcNAc
# Summary of the method: as §1
# [9] = biological target: Fuc(a1-3)[Gal3S(b1-4)]GlcNAc
# Summary of the method: as §1
# [10] = biological target: Fuc(a1-3)[Gal3S(b1-4)]GlcNAc6S
# Summary of the method: as §1
# Gal(a1-3)Gal(b1-3)GlcNAc = biological target: Gal(a1-3)Gal(b1-3)GlcNAc
# Summary of the method: as §1
# [11] = biological target: Gal(a1-3)Gal(b1-3)[Fuc(a1-4)]GlcNAc(b1-2)Man(a1-3)[Gal(a1-3)Gal(b1-3)[Fuc(a1-4)]GlcNAc(b1-2)Man(a1-6)]Man(b1-4)GlcNAc(b1-4)GlcNAc
# Summary of the method: as §1
# [12] = biological target: Gal(a1-3)Gal(b1-4)GlcNAc(b1-2)Man
# Summary of the method: as §1
# [13] = biological target: Gal(a1-3)[Gal(a1-4)]Gal(b1-4)GlcNAc
# Summary of the method: as §1
# [14] = biological target: Gal(a1-4)Gal(b1-4)GlcNAc(b1-2)Man(a1-3)[Gal(a1-4)Gal(b1-4)GlcNAc(b1-2)Man(a1-6)]Man(b1-4)GlcNAc(b1-4)GlcNAc
# Summary of the method: as §1
# Gal(b1-3)GlcNAc = biological target: Gal(b1-3)GlcNAc
# Summary of the method: as §1
# [15] = biological target: Gal(b1-3)GlcNAc(b1-2)Man(a1-3)[Gal(b1-3)GlcNAc(b1-2)Man(a1-6)]Man(b1-4)GlcNAc(b1-4)[Fuc(a1-6)]GlcNAc
# Summary of the method: as §1
# Gal(b1-3)GlcNAc6S = biological target: Gal(b1-3)GlcNAc6S
# Summary of the method: as §1
# [16] = biological target: Gal(b1-3)[Fuc(a1-4)]GlcNAc(b1-2)Man(a1-3)[Gal(b1-3)[Fuc(a1-4)]GlcNAc(b1-2)Man(a1-6)]Man(b1-4)GlcNAc(b1-4)GlcNAc
# Summary of the method: as §1
# Gal(b1-4)Gal = biological target: Gal(b1-4)Gal
# Summary of the method: as §1
# [17] = biological target: Gal(b1-4)GlcNAc(b1-3)Gal(b1-3)GlcNAc
# Summary of the method: as §1
# [18] = biological target: Gal(b1-4)GlcNAc(b1-3)Gal(b1-4)GlcNAc(b1-3)Gal(b1-4)GlcNAc(b1-3)Gal(b1-4)GlcNAc(b1-2)Man(a1-3)[Gal(b1-4)GlcNAc(b1-3)Gal(b1-4)GlcNAc(b1-3)Gal(b1-4)GlcNAc(b1-3)Gal(b1-4)GlcNAc(b1-2)Man(a1-6)]Man(b1-4)GlcNAc(b1-4)[Fuc(a1-6)]GlcNAc
# Summary of the method: as §1
# [19] = biological target: Gal(b1-4)GlcNAc(b1-3)Gal(b1-4)GlcNAc(b1-3)Gal(b1-4)GlcNAc(b1-3)Gal(b1-4)GlcNAc(b1-3)Gal(b1-4)GlcNAc(b1-2)Man(a1-3)[Gal(b1-4)GlcNAc(b1-3)Gal(b1-4)GlcNAc(b1-3)Gal(b1-4)GlcNAc(b1-3)Gal(b1-4)GlcNAc(b1-3)Gal(b1-4)GlcNAc(b1-2)Man(a1-6)]Man(b1-4)GlcNAc(b1-4)GlcNAc
# Summary of the method: as §1
# [20] = biological target: Gal(b1-4)GlcNAc(b1-3)[Gal(b1-4)GlcNAc(b1-6)]Gal(b1-4)GlcNAc
# Summary of the method: as §1
# [21] = biological target: Gal(b1-4)GlcNAc(b1-3)[Gal(b1-4)GlcNAc(b1-6)]GalNAc
# Summary of the method: as §1
binder,measurement,setting,value
B1,glycan array binding signal (z-score),[1],1.49
same,glycan array binding signal (z-score),[2],0.038
same,glycan array binding signal (z-score),[3],2.15
same,glycan array binding signal (z-score),[4],0.305
same,glycan array binding signal (z-score),[5],-0.073
same,glycan array binding signal (z-score),[6],-0.424
same,glycan array binding signal (z-score),[7],-0.467
same,glycan array binding signal (z-score),[8],0.117
same,glycan array binding signal (z-score),Fuc(a1-3)GlcNAc,2.63
same,glycan array binding signal (z-score),[9],0.572
same,glycan array binding signal (z-score),[10],0.146
same,glycan array binding signal (z-score),Gal(a1-3)Gal(b1-3)GlcNAc,-0.43
same,glycan array binding signal (z-score),[11],0.078
same,glycan array binding signal (z-score),[12],-0.279
same,glycan array binding signal (z-score),[13],0.255
same,glycan array binding signal (z-score),[14],-0.021
same,glycan array binding signal (z-score),Gal(b1-3)GlcNAc,-0.063
same,glycan array binding signal (z-score),[15],0.223
same,glycan array binding signal (z-score),Gal(b1-3)GlcNAc6S,0.611
same,glycan array binding signal (z-score),[16],2.33
same,glycan array binding signal (z-score),Gal(b1-4)Gal,-0.253
same,glycan array binding signal (z-score),[17],-0.342
same,glycan array binding signal (z-score),[18],1.79
same,glycan array binding signal (z-score),[19],1.75
same,glycan array binding signal (z-score),[20],0.487
same,glycan array binding signal (z-score),[21],-0.095
